From PubChem BioAssay AID504834 (National Center for Advancing Translational Sciences (NCATS), 2011)
In all, about 320,000 compounds went through this assay and about 22,000 (6.9%) were called active. Where a call stands in place of a potency, no number is given. Inconclusive results (about 27%) are left out. Calls follow the shape of the dose curve; as a rule, active = well fitted inhibition curve with a large enough effect; inconclusive = small, poorly fitted or top-dose-only effect, or another doubt; inactive = no such curve, though single readings can be large or run the other way. The sample as a whole holds a higher share of actives than the screen did.

Assay: Primary qHTS for delayed death inhibitors of the malarial parasite plastid, 96 hour incubation
Conditions: P. falciparum luciferase reporter growth; series mostly up to 28.7 µM
Procedure, shortened: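 P. falciparum expressing integrated firefly luciferase, in erythrocytes at 2% hematocrit, 0.05% parasitemia, incubated with compounds 96 h at 37 C, 5% CO2. Growth inhibition read as loss of luminescence; two-generation exposure targets delayed-death apicoplast inhibitors.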
Potency is read from the fitted curve at half-maximal effect.

SMILES | Potency
Brc1ccccc1C1N=C(c2ccccc2)NO1 (stereo unspecified) | inactive
CC(=O)Nc1cccc(C(=O)Nc2nc(C)cs2)c1 | inactive
CCS(=O)(=O)N1CCN(C(=O)c2cccs2)CC1 | 4.65 µM (active)
COc1ccc(N(C(=O)CNC(=O)c2ccco2)C(C(=O)NCC2CCCO2)c2ccccc2)cc1Cl (stereo unspecified) | inactive
COc1cc(OC)cc(C(=O)NNC(=O)CNC(=O)c2ccc(Br)o2)c1 | inactive
CCN(CC)Cc1c(C(=O)OC)nnn1-c1nonc1N | inactive
CCOc1cc(N2CCOCC2)c(OCC)cc1NC(=O)COC(=O)[C@H](Cc1c[nH]c2ccccc12)NC(C)=O | inactive
CCOC(=O)N1CCN(c2c(NCCN3CCN(c4ccccc4F)CC3)c(=O)c2=O)CC1 | inactive
Cc1ccc2c(CN3CCN(S(=O)(=O)c4ccccc4C(F)(F)F)CC3)cc(=O)oc2c1 | 9.28 µM (active)
CCOc1ccc(N(C)S(=O)(=O)c2cnc[nH]2)cc1 | inactive
CN(Cc1ccccc1)C(=O)CSc1nc2ccccc2[nH]1 | inactive
O=C(COC(=O)c1ccc(F)cc1)NCCCc1ccccc1 | inactive
O=S(=O)(NCCCN1CCOCC1)c1ccc(F)c(Cl)c1 | inactive
CC1(C)Oc2ccc3ccc(=O)oc3c2/C(=N/O)C1=O | inactive
COc1ccccc1-n1nnnc1SCC(=O)NC(=O)Cc1ccccc1 | inactive
COc1ccc(/C=C/c2nnc(NC(=O)C(C)C)s2)cc1 | inactive
COC(=O)c1[nH]c2ccc(Br)cc2c1NC(=O)Oc1ccccc1 | inactive
CC(=O)N1CCC(C(=O)OCc2ccc(Cl)cc2)(c2ccccc2)CC1 | inactive
CC(C)CCNC(=O)c1cccnc1Sc1ccccc1 | inactive
Cc1cccc[n+]1CC(=O)c1ccccc1 | inactive
COc1ccccc1NC(=O)C1CCN(C(=O)c2ccc(C(C)(C)C)cc2)CC1 | inactive
O=C(/C=C/c1ccc(OCc2c(F)cccc2Cl)cc1)N1CCOCC1 | 10.4 µM (active)

SMILES | Potency
Cc1ccc(C)c(S(=O)(=O)N2CCN(CC(=O)Nc3ccc([N+](=O)[O-])cc3)CC2)c1 | 10.4 µM (active)
N#Cc1c(C(F)(F)F)cc(-c2ccccc2)nc1SCC(=O)N1CCOCC1 | inactive
CC(=O)Nc1ccc(Nc2cc(C)nc(Nc3ccc(NC(C)=O)cc3)n2)cc1 | 2.94 µM (active)
COc1ccccc1/C=C/C(=O)NC1CC2CCC1C2 (stereo unspecified) | inactive
Cc1ccc(CN2CCNC(=O)C2CC(=O)NCc2csc(C(C)C)n2)cc1 (stereo unspecified) | 11.7 µM (active)
COC(=O)c1ccc(C23CC4(C2)[C@H](CN(Cc2cccnc2)[C@@H]4c2ccccc2)C3c2ccc(Cl)nc2)cc1 (stereo partly specified) | 2.33 µM (active)
CCc1ccc(-c2nn(-c3ccccc3C)cc2C(=O)N2CCN(C3CCS(=O)(=O)C3)CC2)cc1 (stereo unspecified) | inactive
CC(=O)Nc1cccc(NC(=O)c2ccc3c(c2)CCN3S(C)(=O)=O)c1 | inactive
Cc1ccc(-c2nc(CS(=O)CC(=O)NC3CCCC3)c(C)o2)cc1 (stereo unspecified) | 4.65 µM (active)
O=C1NS(=O)(=O)c2ccccc21 | inactive
Cc1c2cnn(CC(=O)NCCCN3CC(C)CC(C)C3)c(=O)c2c(C)n1Cc1ccc(Cl)cc1 (stereo unspecified) | inactive
Cc1ccc(N(C(=O)c2snc(C(N)=O)c2N)C(C(=O)NCC2CCCO2)c2c[nH]c3ccccc23)cc1 (stereo unspecified) | inactive
O=C(CN1CCN(c2ccccn2)CC1)NC1CCCCC1 | inactive
COc1ccc(C(C)=O)cc1COc1ccc(Cl)c(C)c1 | inactive
Cc1ccc(S(=O)(=O)N2CCN(C(=O)c3ccccc3-c3nc4ccccc4s3)CC2)c(C)c1 | inactive
CCOC(=O)c1cnc(COc2ccccc2Cl)[nH]c1=O | inactive
COc1ccccc1-n1c(-c2cc(-c3ccco3)[nH]n2)n[nH]c1=S | inactive
CSCCC(NC(=O)c1ccc(Cl)cc1Cl)C(=O)NNC(=O)c1csc(N2CCOCC2)n1 (stereo unspecified) | inactive
CSc1nnc(NC(=O)c2nc(S(=O)(=O)Cc3ccc(C)cc3)ncc2Cl)s1 | inactive
Cc1nn(Cc2ccccc2)c(C)c1C(=O)N1CCN(CC(=O)Nc2ccccc2Cl)CC1 | 13.1 µM (active)
CCc1ccc(N2CC(C(=O)Nc3ccc(S(=O)(=O)Nc4nccs4)cc3)CC2=O)cc1 (stereo unspecified) | inactive
CCc1ccc(C(CNc2nc(C(F)(F)F)nc3ccccc23)N(C)C)cc1 (stereo unspecified) | 11.7 µM (active)

SMILES | Potency
COc1ccc(NC(=O)c2cn(-c3ccccc3)nc2SC)cc1 | inactive
Cc1ccsc1-c1cc(C(=O)O)c2c(ccc3ccccc32)n1 | inactive
CCC(C)N(C(=O)COC(=O)c1nc(Cl)ccc1Cl)C1CCS(=O)(=O)C1 (stereo unspecified) | inactive
COc1cc2c(cc1OC)C(C(=O)Nc1cc(C)c(OC)c(C)c1)CC(=O)N2 (stereo unspecified) | inactive
CCN1C(=O)[C@H]2[C@@H](c3ccc(SC4CCCCC4)c(OC)c3)N[C@@](Cc3ccccc3)(C(=O)OC)[C@H]2C1=O | inactive
Cc1cccc(-c2oc3ccc(-c4ccc5c(c4)OCO5)cc3c2C#Cc2cncn2C)c1 | 1.17 µM (active)
O=C(NCC1(N2CCCCC2)CCCCC1)c1ccc(NS(=O)(=O)c2ccc(F)cc2)cc1 | 10.4 µM (active)
O=[N+]([O-])c1cc(S(=O)(=O)NCCc2ccccn2)ccc1Cl | inactive
CC(=O)c1ccc(S(=O)(=O)N2CCC(Oc3ccc(-n4cnnn4)cc3)CC2)cc1 | inactive
O=C(NCCCN1CCOCC1)c1ccc(N2CCCC2)c([N+](=O)[O-])c1 | inactive
COC(=O)/C(NC(C)=O)=C(\C)c1ccc(Cl)cc1 | inactive
CC1CC(C)(C)CC2(C1)NC(=O)N(CC(=O)Nc1nccs1)C2=O (stereo unspecified) | inactive
COCCCNC(=O)C1CC(=O)N(CCc2ccc(F)cc2)C1 (stereo unspecified) | inactive
Oc1cc2c(cc1CN1CCN(c3ccccc3)CC1)OCO2 | inactive
CCNC(=S)N1CCN(C(=O)c2ccco2)CC1 | inactive
COc1ccc(CSc2nnnn2-c2ccc(C(=O)O)cc2)cc1 | inactive
CN(NS(=O)(=O)c1cccs1)c1ncc(C(F)(F)F)cc1Cl | inactive
O=C(N/N=C/c1ccccc1O)C1CCCC1 | inactive
CCOC(=O)c1csc(NC(=O)Nc2cccc(OC)c2)n1 | inactive
Cc1ccccc1N1CCN(C2CCCN(C(=O)c3ocnc3C)C2)CC1 (stereo unspecified) | inactive
Cc1ccccc1-n1c(C)cc(/C=C2\NC(=O)NC2=O)c1C | inactive
CCC(=O)Nc1cccc(C2=NOC3(C2)C[C@@H](C(N)=O)N(C(=O)c2cc([N+](=O)[O-])cc([N+](=O)[O-])c2C)C3)c1 (stereo partly specified) | 0.0657 µM (active)
